Source: PubChem BioAssay AID720532 (National Center for Advancing Translational Sciences (NCATS), 2013)
Values joined by “and” are separate entries in the source; they are usually repeats but may differ in a detail not shown here. Equal values may be shown once. The whole screen tested about 18,000 compounds, of which about 1,200 (6.7%) were called active. Entries that show only a call come without a potency. Another 16% or so got no clear call; they are omitted. Only a selection was taken, and actives are over-represented in it overall. Unmarked numbers belong to inactive results. Calls come from the whole dose curve; tested in HEK293 cells.
Potency is the fitted concentration of half-maximal effect.

Test: qHTS for Inhibitors of binding or entry into cells for Marburg Virus
Settings: Marburg virus pseudotype entry/binding inhibition, cell-based; series mostly up to 49.2 µM
Work on COc1ccc(-c2nc3c(c4c2C[C@H](c2ccccc2)OC4)CN(C(=O)c2ccco2)CC3)c(C)c1 yielded an activity change, negative = inhibition of 13.2% [at 8.59 µM].
For C[C@H]1C/C=C/[C@@H]2[C@@H]3O[C@]3(C)[C@@H](C)[C@H]3[C@H](Cc4ccccc4)NC(=O)[C@]32OC(=O)O/C=C/[C@](C)(O)C1=O, the Potency was 0.251 µM (active).
For COC(=O)[C@@H]1CC2=CC(=O)CC[C@]2(C)[C@@]23O[C@@H]2C[C@@]2(C)[C@@H](CC[C@@]24CCC(=O)O4)[C@H]13, the activity change, negative = inhibition was “inactive”.
For CNCC[C@H](Oc1ccc(C(F)(F)F)cc1)c1ccccc1, the Potency was 3.98 µM (active) and 8.91 µM (active).
With O=C(O)C[C@@H]1NC(=O)[C@H](Cc2ccccc2)NC1=O the activity change, negative = inhibition was “inactive”.
In the case of CC[C@]1(O)C(=O)OCc2c1cc1n(c2=O)Cc2cc3ccccc3nc2-1, the Potency is reported as 2.82 µM (active).
Work on COCCN1C(=O)N[C@@H](CCc2ccccc2)[C@H](C(C)=O)[C@H]1C yielded an activity change, negative = inhibition of -2.21% [at 8.59 µM].
With Cc1ccc(S(=O)(=O)N2CCC(=O)N([C@H](COCc3ccccc3)Cc3ccccc3)CC2)cc1 the activity change, negative = inhibition was “inactive”.
Work on CCOC(=O)CN1C(=O)NC(c2cccs2)C(C(=O)OC)=C1C (stereo unspecified) yielded an activity change, negative = inhibition of -16.9% [at 8.59 µM].
In the case of CN(Cc1ccccc1F)c1cc2c(c3c1ccn3C)C1CCC2O1 (stereo unspecified), the activity change, negative = inhibition is reported as “inactive”.
CCCC[C@]12Cc3cc(C#N)ccc3[C@H](O1)c1c(cc(-c3ccccc3)oc1=O)O2 gave an activity change, negative = inhibition of 9.58% [at 8.59 µM].
With CC/C=C\C/C=C\C/C=C\C/C=C\C/C=C\C/C=C\CCC(=O)NCCc1ccc(O)c(O)c1 the activity change, negative = inhibition was “inactive”.
With Cc1cnc(C)c(-c2cc(F)c3c(c2)CC(CNC(=O)c2cccc(Cn4cccn4)c2)O3)n1 (stereo unspecified) the activity change, negative = inhibition was “inactive”.
With CC(=O)[O][Sn]([c]1ccccc1)([c]1ccccc1)[c]1ccccc1 the Potency was 1 µM (active).
In the case of Cc1cc2oc(=O)cc(-c3ccccc3)c2c(C)c1-c1ccc(OC(F)(F)F)cc1, the activity change, negative = inhibition is reported as “inactive”.
With COC(=O)C(C(=O)OC)C1c2ccccc2C=C(C2CC2)N1C(=O)OC (stereo unspecified) the activity change, negative = inhibition was “inactive”.
In the case of O=C(O)CCCc1ccccc1, the activity change, negative = inhibition is reported as “inactive”.
With CCCCC/C=C\CC1OC1CCCCCCCC(=O)O (stereo unspecified) the activity change, negative = inhibition was “inactive”.
For C[C@H]1[C@H](c2ccccc2)Oc2cc(Br)ccc2S(=O)(=O)N1Cc1cccc(F)c1, the activity change, negative = inhibition was “inactive”.
With CCCCCC(=O)N1C[C@@H](O)[C@H](n2cc(C3CC3)nn2)C[C@H]1c1ccc(OC)cc1 the activity change, negative = inhibition was “inactive”.
In the case of O=C(Nc1cc(C(=O)Nc2ccc(S(=O)(=O)O)cc2)cc(C(=O)Nc2ccc(S(=O)(=O)O)cc2)c1)Nc1cc(C(=O)Nc2ccc(S(=O)(=O)O)cc2)cc(C(=O)Nc2ccc(S(=O)(=O)O)cc2)c1, the activity change, negative = inhibition is reported as “inactive”.
CCOC(=O)[C@@]12C3[C@@H](CCN3C(=O)N[C@@H]1c1ccccc1)[C@@H]2C (stereo partly specified) showed an activity change, negative = inhibition of -11.3% [at 8.59 µM].
For COc1ccc(C2CC(=O)Oc3ccc(C(C)(C)C)cc32)cc1 (stereo unspecified), the activity change, negative = inhibition was “inactive”.
With COCOc1cc(OC)ccc1C(=O)/C=C/c1ccc([N+](=O)[O-])cc1 the activity change, negative = inhibition was “inactive”.
For COC12CC[C@@]3(C[C@@H]1C(C)(O)C(C)(C)C)[C@H]1Cc4ccc(O)c5c4[C@@]3(CCN1CC1CC1)[C@H]2O5 (stereo partly specified), the Potency was 15.8 µM (active).
For O=c1cc(-c2ccc(O)cc2)oc2c(-c3cc(-c4cc(=O)c5c(O)cc(O)cc5o4)ccc3O)c(O)ccc12, the activity change, negative = inhibition was “inactive”.
With COc1ccc(CNS(=O)(=O)c2cc(Br)ccc2Br)cc1 the activity change, negative = inhibition was “inactive”.
For CCOC(=O)N1CCN(Cc2ccc3c(c2)CN(C(=O)c2cccc(-n4cccn4)c2)CCO3)CC1, the activity change, negative = inhibition was “inactive”.
Work on COc1cccc([C@H](O)Cn2cc(-c3ccc(CON=C(C)C)cc3)nn2)c1 yielded an activity change, negative = inhibition of 7.92% [at 8.59 µM].
COC(=O)CC=C[C@@H](C)[C@H](NC(=O)OCC(Cl)(Cl)Cl)c1ccc2ccccc2c1 gave an activity change, negative = inhibition of -17.9% [at 8.59 µM].
With C=C(C)C1CC=C(C)C(O)C1 (stereo unspecified) the activity change, negative = inhibition was “inactive”.
For CC(C)C(NS(=O)(=O)c1ccc(-c2ccc(Br)cc2)cc1)C(=O)O (stereo unspecified), the activity change, negative = inhibition was “inactive”.
For Cc1cc(N(C)C)nc(Cl)n1, the activity change, negative = inhibition was “inactive”.
In the case of CCOCCOC(=O)C(C)Oc1ccc(Oc2ncc(C(F)(F)F)cc2Cl)cc1 (stereo unspecified), the activity change, negative = inhibition is reported as “inactive”.
CCOC(=O)CCN1C(=O)[C@@H]2[C@H]3[C@H](O)[C@H](O)CC(=NOCC(C)C)[C@@H]3CC[C@H]2C1=O gave an activity change, negative = inhibition of -10.9% [at 8.59 µM].
For CC(=O)OC[C@H]1O[C@@H](O[C@H]2[C@H](O)[C@@H](OC(=O)c3ccccc3C(=O)O)[C@H](O)O[C@@H]2COC(C)=O)[C@H](O)[C@@H](OC(=O)c2ccccc2C(=O)O)[C@@H]1O, the Potency was 3.55 µM (active).
For CCN(CC)CCCC(C)Nc1ccnc2cc(Cl)ccc12 (stereo unspecified), the Potency was 10 µM (active) and 5.01 µM (active).
Cc1ccccc1Nc1oc(-c2ccccc2)nc1C(C)(C)C showed an activity change, negative = inhibition of -15% [at 8.59 µM].
With Cc1ccccc1-c1ccc(C(=O)O)s1 the activity change, negative = inhibition was “inactive”.
In the case of Brc1ccc(C2=NCCC(c3ccccc3)O2)cc1 (stereo unspecified), the activity change, negative = inhibition is reported as “inactive”.
For Cc1ccc(-c2ccc(CN3C(C(C)C)C(=O)N(Cc4cn(CCC5OCCCO5)nn4)CCS3(=O)=O)cc2)cc1 (stereo unspecified), the activity change, negative = inhibition was “inactive”.
